Screening data (PubChem)
SSB-PriA inh: blocks PriA binding to SSB C-terminal tail. AlphaScreen SSBct-PriA binding, biotinylated peptide. inhibition, % at 33 µM. hit rate 0.6% among 430,000. AID 1272365; in the data active means inhibition mostly above about 37%, no sharp cut-off; inactive means mostly below about 20%
MazEF act: activators of E. coli MazEF toxin-antitoxin RNase. AID 504720. hit rate 0.32% among 350,000. activation, % at 20 µM. FAM/BHQ RNA-DNA oligo cleavage fluorescence, 5 h; in the data active means activation above about 50%
Target sequence (P0AE70 whole entry, looked up): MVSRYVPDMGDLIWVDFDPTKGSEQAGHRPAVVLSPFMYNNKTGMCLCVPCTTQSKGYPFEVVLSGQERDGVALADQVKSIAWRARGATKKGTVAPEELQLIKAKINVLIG
ugtP null kill: compounds lethal to S. aureus RN4220 ugtP deletion mutant; OD600 growth, 16 h; growth inhibition, % (concentration not given with the values); hit rate 0.54% among 330,000; AID 1259309; in the data active means growth inhibition above about 68%
Sa RN4220 lethal: S. aureus RN4220 growth inhibition. OD600, 16 h. inhibition, % (test concentration not listed). hit rate 0.33% among 330,000; in the data active means inhibition above about 85%
BJeLR lethal: BJeLR cell viability loss; BJeLR (HRASV12) viability, CellTiter-Glo ATP luminescence, 48 h; inhibition, % (no concentration beside the values); hit rate 0.17% among 300,000; AID 1554; in the data active means inhibition above about 50%
Of the large screens only hits and unclear results are named; the others gave an inactive call; ! = not active in a repeat. Shown are actives, neighbours in structure and some others; about 1.2% of the full set was active somewhere.

CC[C@@]1(O)C(=O)OCc2c1cc1n(c2=O)Cc2cc3c(NC(=O)CN)cccc3nc2-1	BJeLR lethal 93
NC1=NC[C@@H](Cc2ccc(O)cc2)N1CCc1cccc(F)c1	none (no result: ugtP null kill, Sa RN4220 lethal)
COc1ccc(-c2cc3nc(-c4ccccc4)cc(N4CCCC(O)C4)n3n2)cc1 (stereo unspecified)	none
O=C(CCC(=O)Nc1nnc(C2CCCCC2)s1)Nc1ccc(F)cc1	none
Cc1ncc(C(=O)O)n1C(C)c1ccccc1 (stereo unspecified)	none (no result: SSB-PriA inh, ugtP null kill, Sa RN4220 lethal, BJeLR lethal)
Cc1ccc(CN2[C@@H](Cc3ccccc3)C(=O)CS2(=O)=O)cc1	none (no result: ugtP null kill, Sa RN4220 lethal, BJeLR lethal)
Cc1ccc(C2C3CN(C(C)C)CC=C3C(C#N)=C(N)C2(C#N)C#N)cc1 (stereo unspecified)	MazEF act 156
Cc1cc([N+](=O)[O-])c(NCCCO)c([N+](=O)[O-])c1	none (no result: MazEF act, ugtP null kill, Sa RN4220 lethal, BJeLR lethal)
Cc1cccc(-n2cnc(C(=O)NNC(=S)Nc3ccc(Cl)cc3)c2)n1	SSB-PriA inh 80 (no result: ugtP null kill, Sa RN4220 lethal)
Cn1c(COc2cccc3ccccc23)nnc1SCC(=O)OC1CCCCC1	ugtP null kill 92, Sa RN4220 lethal 97
COc1ccc2nc(N(Cc3ccccn3)C(=O)c3ccc([N+](=O)[O-])s3)sc2c1	none (no result: MazEF act, ugtP null kill, Sa RN4220 lethal, BJeLR lethal)
CC1=CC(=C(C#N)c2nc3ccccc3s2)C=C(C)N1Cc1ccco1	MazEF act 605
NCCCCC(=O)O	none (no result: BJeLR lethal)
CC(C)Nc1nc(NC(C)C)nc(N(C)N)n1	SSB-PriA inh 65
N#Cc1ccccc1CSc1ncccc1C(=O)O	none
Cc1cccc(C(=O)NC(=S)NNC(=O)c2ccc(Cl)cc2)c1	Sa RN4220 lethal 85
CCC(C)NC(=O)C1CCN(S(=O)(=O)c2cccc3nonc23)CC1 (stereo unspecified)	none
CCOc1nc2cnccc2n(CC(=O)Nc2c(F)c(F)cc(F)c2F)c1=O	none
C[C@@H](CN1CCC[C@H]1CN1C(N)=NC[C@@H]1Cc1ccccc1)N1C[C@@H](Cc2ccccc2)N(CCc2ccc(Cl)c(Cl)c2)C1=N	none (no result: ugtP null kill, Sa RN4220 lethal, BJeLR lethal)
O=C(NCC1CCCO1)c1ccc(CS(=O)(=O)c2ccc(Cl)cc2)o1 (stereo unspecified)	none
O=c1oc2cc(S(=O)(=O)N3CCOCC3)ccc2n1Cc1ccc([N+](=O)[O-])cc1	SSB-PriA inh 48.0 (no result: MazEF act, ugtP null kill, Sa RN4220 lethal, BJeLR lethal)
O=C(COC(=O)CN1C(=O)COc2ccccc21)NC1CCCCC1	none
COc1ccc(OCCNc2cc(Cl)ccc2[N+](=O)[O-])cc1	MazEF act 147
c1ccc(CNc2nc3ccccc3n3cnnc23)cc1	SSB-PriA inh 104
CC(=O)Nc1ccc(OCc2ccccc2)cc1[N+](=O)[O-]	none (no result: ugtP null kill, Sa RN4220 lethal, BJeLR lethal)
CC(C)c1nnc(N2C(=O)C(O)=C(C(=O)c3cccs3)C2c2ccccc2)s1 (stereo unspecified)	MazEF act 172
O=C(Nc1ccc(N2CCOCC2)c(Cl)c1)c1ccc([N+](=O)[O-])o1	ugtP null kill 96.4
COc1ccc(NC(=O)c2cc(-c3cc(C)cc(C)c3O)n[nH]2)cc1Cl	ugtP null kill 90
COC12C(COC(N)=O)C3=C(C(=O)C(C)=C(N)C3=O)N1CC1C2N1C (stereo unspecified)	ugtP null kill 100, Sa RN4220 lethal 100
CCn1c(C)c(/C=N/Nc2nc3ccccc3s2)c2ccccc21	none (no result: SSB-PriA inh, ugtP null kill, Sa RN4220 lethal)
O=C(N/N=C/c1cccnc1)c1ccc(NC(=O)C(c2ccccc2)c2ccccc2)cc1	MazEF act 61, BJeLR lethal 106 (no result: SSB-PriA inh, ugtP null kill, Sa RN4220 lethal)
COc1ccc(NC(=O)COC(=O)CCc2cc(OC)c(OC)c(OC)c2)c([N+](=O)[O-])c1	none
Cc1ccc2nc(SCC(=O)Nc3ccc(C)c(Cl)c3)nc(=O)n2c1	MazEF act 74
CC1CCCCC1NC(=O)CSc1nnc(CNC(=O)c2ccccc2)n1C (stereo unspecified)	none
CN1CCN(Cc2ccc(Sc3ccc(Cl)cc3)c([N+](=O)[O-])c2)CC1	none
C=CCn1c(C)cc(C(=O)CN2NS(=O)(=O)c3ccccc3C2=O)c1C	MazEF act 57.3
O=C(O)c1ccccc1SSc1ccccc1C(=O)O	none
O=[N+]([O-])c1cc(CN2CCN(Cc3ccccc3)CC2)ccc1Sc1ccc(Cl)cc1	SSB-PriA inh 58 (no result: MazEF act, ugtP null kill, Sa RN4220 lethal, BJeLR lethal)
Cn1c(=O)oc2cc(S(=O)(=O)N3CCC(C(=O)N4CC=C(c5ccccc5)CC4)CC3)ccc21	SSB-PriA inh 115 (no result: BJeLR lethal)
O=C(Cc1ccc(Br)cc1)N1CCCC1	none
O=C(Oc1c(CN2CCOCC2)cc(Cl)c2cccnc12)c1ccccc1F	SSB-PriA inh 58
NC(N)=NS(=O)(=O)c1ccc(NC(=S)NC(=O)c2ccc(Br)cc2)cc1	MazEF act 59 (no result: ugtP null kill, Sa RN4220 lethal)
O=[N+]([O-])c1ccc(C2CCCCC2=NOCc2ccccc2F)c([N+](=O)[O-])c1 (stereo unspecified)	SSB-PriA inh 50 (no result: MazEF act, BJeLR lethal)
COc1cccc(/C=C/C(=O)N2CCN(S(=O)(=O)c3ccccc3)CC2)c1	none (no result: SSB-PriA inh, ugtP null kill, Sa RN4220 lethal, BJeLR lethal)
COc1ccccc1/C=C1\SC(=O)N(CCC(=O)NCCCn2ccnc2)C1=O	BJeLR lethal 83
Cc1cccc(N2C(=O)c3cccc4c(N(C)CCO)ccc(c34)C2=O)c1	MazEF act 78
CN(C)C(CNS(=O)(=O)c1ccc(Cl)s1)c1ccco1 (stereo unspecified)	none (no result: MazEF act, ugtP null kill, Sa RN4220 lethal, BJeLR lethal)
CCN1/C(=C/C=C/c2oc3ccc4ccccc4c3[n+]2CC)Oc2ccc3ccccc3c21	ugtP null kill 99, Sa RN4220 lethal 98 (no result: BJeLR lethal)
C[CH2][Hg][S]c1ccccc1C(=O)O	ugtP null kill 98, Sa RN4220 lethal 100 (no result: BJeLR lethal)
O=C1/C(=C/c2ccncc2)CCC/C1=C\c1ccncc1	BJeLR lethal 67.6
COc1ccccc1C1CCN(Cc2c(C)[nH]c3ccccc23)CC1	none
CC(C)(C)c1ccc(C(=O)c2c[nH]c(C(=O)NCc3cccnc3)c2)cc1	none
CN(C)c1ccc(C=Nc2nnc(NC(=O)c3ccccc3Br)s2)cc1	none (no result: MazEF act, ugtP null kill, Sa RN4220 lethal, BJeLR lethal)
CC(C)Oc1ccccc1C1CC(=O)Nc2cc3c(cc21)OCCO3 (stereo unspecified)	BJeLR lethal 64.4
COc1ccc(C2C(C(=O)c3cccs3)=C(O)C(=O)N2c2nncs2)cc1 (stereo unspecified)	none
COc1ccc(OC)c(C2C3CN(C(C)C)CC=C3C(C#N)=C(N)C2(C#N)C#N)c1 (stereo unspecified)	none
COc1ccccc1C(=O)NC(C(=O)NCCc1nc2ccccc2[nH]1)=C(C)C	none
CC(C(=O)Nc1nc(-c2ccccn2)cs1)N1NC2=CCCC2=CC1=O (stereo unspecified)	SSB-PriA inh 95 (no result: MazEF act, ugtP null kill, Sa RN4220 lethal, BJeLR lethal)
Cc1cccc(-n2cnc(C(=O)NNC(=O)Nc3ccc(Cl)cc3)c2)n1	none (no result: MazEF act, ugtP null kill, Sa RN4220 lethal, BJeLR lethal)
Cc1nc2cc(C(=O)NCc3ccc4c(c3)OCO4)ccc2n1-c1ccc(Br)cc1	ugtP null kill 95.5
N#C/C(=C(/O)c1ccco1)c1nc2ccccc2s1	none
CCC[C@@H]1C[C@@H](C(=O)N[C@H]([C@@H](C)O)[C@H]2O[C@H](SC)[C@H](O)[C@@H](O)C2O)N(C)C1 (stereo partly specified)	none (no result: SSB-PriA inh, ugtP null kill, Sa RN4220 lethal, BJeLR lethal)
COc1cccc(/C=C2\SC(=S)N(CCCC(=O)N(CCO)c3ccccc3)C2=O)c1	BJeLR lethal 55
c1ccc(-c2nc(NCC3CCCO3)c3ccccc3n2)nc1 (stereo unspecified)	SSB-PriA inh 89
CC(C)CSc1ncc(-c2ccc(Cl)c(Cl)c2)n1-c1ccc(OC(F)F)cc1	none (no result: MazEF act, ugtP null kill, Sa RN4220 lethal, BJeLR lethal)
CCN(CC)c1ccc2c(cc1=O)[C@@H](NC)CCc1cc(OC)c(OC)c(OC)c1-2	BJeLR lethal 56 (no result: ugtP null kill, Sa RN4220 lethal)
